# Laboratory results: PubChem BioAssay AID1851 (National Center for Advancing Translational Sciences (NCATS), 2009)
# Out of some 16,000 compounds screened, about 4,000 (25%) were called active. Inconclusive results (about 26%) are left out. A selection follows. Values without a mark were called inactive. The call rests on the fitted dose curve; in most records, active means well fitted curve in the direction sought with a large enough effect; inconclusive means small, poorly fitted or top-dose-only effect, or effect the other way; inactive means no such curve, though single readings can be large or run the other way.
# Biological target: Cytochrome P450 2C9 (Homo sapiens) (UniProt P11712)
# Assay: Cytochrome panel assay with activity outcomes
# Conditions: recombinant CYP, pro-luciferin dealkylation, luminescence, p450-cyp2c9; series mostly up to 57.1 µM
# On the % scale 0 is the no-effect control and ±100 the full control effect.
# Chain of Cytochrome P450 2C9 (Homo sapiens) (P11712 whole entry, looked up): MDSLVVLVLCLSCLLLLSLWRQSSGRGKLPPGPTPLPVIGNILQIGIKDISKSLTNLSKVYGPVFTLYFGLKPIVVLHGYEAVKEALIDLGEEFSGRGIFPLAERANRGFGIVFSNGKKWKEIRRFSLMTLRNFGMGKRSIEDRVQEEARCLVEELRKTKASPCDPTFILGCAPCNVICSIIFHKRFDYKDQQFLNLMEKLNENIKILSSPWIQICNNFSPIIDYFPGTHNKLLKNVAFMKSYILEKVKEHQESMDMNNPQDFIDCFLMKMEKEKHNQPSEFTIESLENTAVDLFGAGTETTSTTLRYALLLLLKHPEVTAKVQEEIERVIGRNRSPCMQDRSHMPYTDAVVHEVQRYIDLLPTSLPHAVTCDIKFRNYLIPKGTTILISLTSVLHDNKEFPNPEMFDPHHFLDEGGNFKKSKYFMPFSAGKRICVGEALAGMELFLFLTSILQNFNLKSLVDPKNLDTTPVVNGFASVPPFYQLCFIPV
SMILES,"activity, negative = inhibition",AC50
NNc1nncc2ccccc12,,inactive
COc1ccc2cc(C)c3nnc(SCC(=O)Nc4nc(-c5ccccc5)cs4)n3c2c1,,2.82 µM (active)
N[C@@H](Cn1cc(F)c(=O)[nH]c1=O)C(=O)O,,inactive
COc1cccc(Cn2c(=O)c(-c3ccc(Cl)cc3)nc3cnc(N4CCNCC4)nc32)c1,,12.6 µM (active)
Cn1c(=O)[nH]c(=O)c2c1nc(CN(Cc1ccccc1)Cc1ccccc1)n2CCN1CCOCC1,,15.8 µM (active)
CC(C)CN1CCCC2(CCN(C(=O)c3cnccn3)CC2)C1,,inactive
COc1ccc(Oc2nccc(-c3ccc(F)cc3)c2C#N)cc1,,inactive
COc1cc2c3cc1Oc1c(OC)c(OC)cc4c1[C@@H](Cc1ccc(O)c(c1)Oc1ccc(cc1)C[C@@H]3N(C)CC2)CN(C)C4,-25.3% [at 11.4 µM],
Cc1cccc(NC(=S)NC(=O)c2cccs2)n1,,10 µM (active)
O=C(O)CSc1sc(=S)sc1SCC(=O)O,,inactive
CCc1ccc(NC(=O)CS(=O)CC(=O)NCCCc2ccccc2)cc1 (configuration not stated),,0.794 µM (active)
Cc1nc2cnc(N3CCNCC3)nc2n(Cc2cccs2)c1=O,,inactive
OCCCSCCO,11.5% [at 11.4 µM],
CC(C)C[C@H](NC(=O)[C@@H](O)[C@@H](N)Cc1ccccc1)C(=O)O,,inactive
CCCN=Cc1c(CCC)[nH]n(-c2nc3ccccc3s2)c1=O,,10 µM (active)
CC(C)(C)c1cc(C(=O)O)c(CN2CCCCC2)o1,,inactive
Cc1ccc(-c2cc(-c3nnc(SCC(=O)NC(C)C(C)C)n3N)c3ccccc3n2)cc1 (configuration not stated),,1.12 µM (active)
O=C(Nc1nnc(COc2ccc(Cl)cc2)s1)c1ccc([N+](=O)[O-])cc1,,inactive
Cc1cccc(NC2=NC(=S)N(c3ccc(C(=O)O)cc3)C23CCCCC3)c1,,25.1 µM (active)

SMILES,"activity, negative = inhibition",AC50
C[C@H](Cc1ccc(O)c(O)c1)[C@@H](C)Cc1ccc(O)c(O)c1,,12.6 µM (active)
CCOc1cccc2cc(C(N)=O)c(=NCc3ccccc3)oc12,,inactive
COc1cccc(OC)c1C(=O)Nc1cc(C)on1,,inactive
CCOC(=O)c1ccccc1Oc1c(F)c(F)nc(NCCO)c1F,,6.31 µM (active)
CC(C)CC(C(=O)NCC1CCCO1)N(C(=O)Cn1nnc(-c2ccc(F)cc2)n1)c1cccc(C(F)(F)F)c1 (configuration not stated),,7.94 µM (active)
Cc1noc(C)c1-c1nccc(NCc2cccs2)n1,-12.6% [at 2.29 µM],
COC(=O)C/C=C\[C@@H](C)[C@@H](/C=N\OC[C@@H](O)[C@H]1O[C@H]2OC(C)(C)O[C@H]2[C@@H]1O)OC,8.96% [at 11.4 µM],
O=C(Oc1ccccc1)N1CCC2(CC1)CN(c1ccccc1)C2,,inactive
COC(=O)c1ccc(C23CC2(C(NP(=O)(c2ccccc2)c2ccccc2)c2ccccc2)C3)cc1 (configuration not stated),,10 µM (active)
O=C(O)CP(=O)(O)O,,inactive
CO[C@]1(NC(=O)[C@H](C(=O)O)c2ccc(O)cc2)C(=O)N2C(C(=O)O)=C(CSc3nnnn3C)CO[C@H]21,,inactive
Cc1cc(C)c2c(N)c3ccccc3nc2n1,,inactive
COC(=O)c1cc(C#N)c(NCc2ccc(Cl)cc2Cl)nc1C,,inactive
N#CCCn1c(=O)c(-c2cccs2)nc2cnc(Nc3ccccc3)nc21,,inactive
Cc1ccc(NC(=O)CCc2c(C)nc3ncnn3c2C)nc1,,inactive
CN(C)Cc1ccc(C(C)(C)C)cc1-c1cc(C(C)(C)C)ccc1CN(C)C,4.33% [at 11.4 µM],
CCOC(=O)c1[nH]c(C(=O)O)c(CCN(CC)CC)c1C,,inactive
CCOC(=O)N1CCN(c2nc(-c3cccs3)cc(C(F)(F)F)n2)CC1,,1.58 µM (active)
